Assay results published in PubChem BioAssay (NCI).
The panel holds about 83,000 compounds, 20% with a hit somewhere; the sample as a whole holds those more often.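 The test compound was applied at a single concentration to cells in 96-well plates for 48 hours, and percent growth was recorded.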 A number with no mark means an inactive call. Calls of active or inactive are those of the source. The calls were made as follows: active = growth percent below 10; inactive = the rest.

Assays:
Assay in all cases: NCI-60 one-dose screen, 48 h (100 = growth as untreated, 0 = no growth, -100 = all killed)
[1] = test system: SK-MEL-2 melanoma; details: 10 µM unless noted
[2] = test system: EKVX NSCLC; details: 10 µM
[3] = test system: UO-31 renal; details: 10 µM unless noted
[4] = test system: TK-10 renal; details: 10 µM unless noted
[5] = test system: ACHN renal; details: 10 µM unless noted
[6] = test system: CAKI-1 renal; details: 10 µM unless noted
[7] = test system: A498 renal; details: 10 µM unless noted
[8] = test system: CCRF-CEM leukemia; details: 10 µM
[9] = test system: MOLT-4 leukemia; details: 10 µM unless noted
[10] = test system: SN12C renal; details: 10 µM unless noted

| Compound | growth [1] | growth [2] [%] | growth [3] | growth [4] | growth [5] | growth [6] | growth [7] | growth [8] | growth [9] | growth [10] |
| --- | --- | --- | --- | --- | --- | --- | --- | --- | --- | --- |
| Oc1ccc(CN(Cc2ccc(C(F)(F)F)cc2)Cc2ccc(O)c3ncccc23)c2cccnc12 | 24.5% | 19 | 4.59% (active) | 14.7% | 9.38% (active) | 5.6% (active) | 41.6% | 8.17% (active) | 10.4% |  |
| O=C(Oc1ccccc1)c1ccccc1Cl | 123% | 99.6 | 96.7% | 111% |  |  |  | -11.9% (active) | 110% | 107% |
| O=C(CBr)OCc1ccc([N+](=O)[O-])o1 | 97.9% | 124 |  | 101% | 89.6% | 53.8% |  | 74.1% | 95.6% | 98.8% |
| COc1ccc2c(c1)/C(=C/c1c(-c3cc(OC)c(OC)c(OC)c3)nc3sccn13)C(=O)N2 | 98.6% | 94.3 | 77.8% | 102% | 100% | 67.3% | 65.3% | -43.3% (active) | -61.2% (active) |  |
| CC[C@H](Nc1ncnc2nc[nH]c12)c1nc2cccc(NCc3ccc(C(=O)NO)o3)c2c(=O)n1-c1ccccc1 | 102% | 110 | 79% | 84.1% |  |  | 97% | 88.7% | 97.8% | 95.2% |
| O=C1c2cc([N+](=O)[O-])ccc2-c2cc(Cl)c(NC(=O)C(F)(F)F)cc21 | 97.1% | 73.3 | 93.2% | 129% | 99.5% | 97.2% | 101% | 96.6% | 94% |  |
| CCN(CCO)CCNc1ccc(C)c2sc3cc(OC)ccc3c(=O)c12 | 99.1% | 86.4 | 49.4% | 79.3% |  |  |  | 47.9% | 21.7% | 55.9% |
| O=c1[nH]c(=S)[nH]c(O)c1/C=C1\C=Nc2ccccc21 | 128% | 75.1 | 31.1% | 86.9% | 82.5% | 27.3% |  | 4.02% (active) | 42.4% |  |
| CC[n+]1c(C)ccc2cc(C)ccc21 | 106% | 72.6 |  | 98.1% | 106% | 113% | 96.7% | 98% | 89.9% | 96.8% |
| N=C(N)N=Nc1ccc(NN=C(N)N)c2ccccc12 | 104% | 116 | 69.6% | 108% |  |  |  | 101% | 97.1% | 73.2% |
| COc1ccc(-c2nc(SCC(C)C)nc(Nc3ccccc3)c2C#N)cc1 | 111% | 85 | 56.8% | 46.9% | 27.4% |  | 75.2% | 64.6% | 88.2% |  |
| Cc1c([C@H](C(Cl)Cl)[C@H](O)[C@H]2C[C@H](C)C(=O)O2)ccc2c1C(=O)[C@H]1[C@H]2C[C@@H](Br)[C@@]23O[C@@H](CO[C@H]2O)CC13C (stereo not given in full) | 74% | 27.7 | 56.2% |  | 45.9% | -31.4% (active) | -22.6% (active) | 17.2% | 16.4% | 25.1% |
| CC(=O)c1cc(Nc2cc(C)nc(N)n2)cc(C(C)=O)c1 | 100% | 101 | 92.7% | 94.8% | 102% | 87% | 91.7% | 86.9% | 91.2% |  |
| Cc1nnc(/N=C2\NC(=O)/C(=C/C=C/c3ccccc3)S2)s1 | 57.7% | 67.1 | 55.2% | 70.3% |  |  | 65.3% | 29.8% | 43.7% | 66.2% |
| COC(=O)c1ccc2[nH]c(O)c(C(=Nc3ccc(N(C)C(=O)CN4CCN(C)CC4)cc3)c3ccc(N)cc3)c2c1 | 93.1% | 95.5 | 75.6% | 76.4% | 94.7% | 63.9% | 92.7% | 60.4% | 52.3% |  |
| CC(O)C(N)=O (stereo not given) | 111% | 99.6 | 97% | 108% | 104% | 95.6% | 103% | 102% | 110% |  |

| Compound | growth [1] | growth [2] [%] | growth [3] | growth [4] | growth [5] | growth [6] | growth [7] | growth [8] | growth [9] | growth [10] |
| --- | --- | --- | --- | --- | --- | --- | --- | --- | --- | --- |
| O=C(/C=C1\C(=O)N(Cc2ccc([N+](=O)[O-])cc2)c2ccccc21)c1ccc(OCCN2CCCC2)cc1 | 93.7% | 71.5 | 40.8% | 82.8% |  |  | 83.1% | 15.2% | 9.27% (active) | 37.3% |
| CCCCN(CCC)CCCCCCCCCCN1CCCc2ccccc21 | 92.3% | 64.3 | 54.3% | 82.7% | 82.7% | 63.2% |  | 26.8% | 50.5% |  |
| Cc1ccc(C(C)C)c(OCc2ccc(C(=O)N/N=C/c3cccc(O)c3O)cc2)c1 | 71.5% | 49.1 | 16.1% | 74% | 12.8% | 31.6% | 90.2% | 6.92% (active) | 7.88% (active) |  |
| COC(=O)c1cc(=O)nc(N/N=C/c2ccccc2O)s1 | 97.9% |  | 61.4% | 112% | 92.3% | 79% | 112% |  | 72.1% | 90.9% |
| O=C(/C=C/c1ccc(Cl)cc1)c1ccc(Cl)cc1 | 97.2% |  | 76.2% | 78% | 109% | 75.7% | 82.8% | 66.9% | 81% | 102% |
| CSc1nc(N)n2nccc2n1 | 115% |  | 65.4% | 99.8% | 112% | 70.6% | 109% |  | 98.9% | 96.8% |
| CCCC[N+](C)(N)CCCC | 108% |  | 91.7% | 109% | 99.7% | 94.4% | 115% |  | 94.6% | 104% |
| CN(CCC#N)c1ccc(/C=C(\C#N)c2cccc(C(F)(F)F)c2)cc1 | 51% |  | 53.4% | 69.3% | 76.1% | 49.8% | 74.1% |  | 53.8% | 72.1% |
| COC(=O)[C@H](Cc1cn(C)cn1)NC(=O)[C@H](CC(=O)OCc1ccccc1)NC(=O)Nc1cc(C(F)(F)F)cc(C(F)(F)F)c1 | -92.6% [100 µM] (active) |  | -96.3% [100 µM] (active) | -97.5% [100 µM] (active) | -98.6% [100 µM] (active) | -91.9% [100 µM] (active) | -92.3% [100 µM] (active) |  | -62.8% [100 µM] (active) | -91.1% [100 µM] (active) |
| CCN(CC)C(=O)C1(C)CCCC2(C)c3cc(OC(C)=O)ccc3CCC12 (stereo not given) | 80.3% |  | 54.4% | 78.1% | 80.7% | 76.8% | 83.9% |  | 64.1% | 91.7% |
| C=CCC(CCC(CC=C)C(=O)OCC)C(=O)OCC (stereo not given) | 106% |  | 88.5% | 91.6% | 108% | 103% | 120% |  | 104% | 100% |
| CCCCCCCCCCC1OC(C)CC(C)O1 (stereo not given) | 105% |  | 90.9% | 100% | 97.8% | 95.7% | 102% |  | 86.7% | 103% |
| CCOC(=O)c1csc(-c2ccc(COC(=O)c3ccccc3)o2)n1 | 107% |  | 83.5% | 107% | 95% | 81.2% | 112% |  | 4.16% (active) | 96.1% |
| CC[N+](C)(C)N | 108% |  | 89.8% | 100% | 110% | 95.4% | 121% |  | 104% | 104% |
| [N-]=[N+]=Nc1ncc(-c2ccc(C(F)(F)F)cc2)c(NC2CCCCCC2)n1 | 5.91% [100 µM] (active) |  | 22.1% [100 µM] | 45.3% [100 µM] | 26.8% [100 µM] | -14.6% [100 µM] (active) | 32.9% [100 µM] |  | 16.9% [100 µM] | 42.5% [100 µM] |
